GLP1R inv ag – GLP-1 receptor (human) inverse agonism | P43220 | HEK293 GLP-1R CRE-luciferase, luminescence, 24 h; GLP-1R form is constitutively active | Potency, µM (doses to about 38.3 µM), hits mostly inhibitors | 410,000 tested, 1.6% active | AID 624417; also: nearly all actives have a fitted effect of over 55% in size
Target sequence (P43220 whole entry, looked up): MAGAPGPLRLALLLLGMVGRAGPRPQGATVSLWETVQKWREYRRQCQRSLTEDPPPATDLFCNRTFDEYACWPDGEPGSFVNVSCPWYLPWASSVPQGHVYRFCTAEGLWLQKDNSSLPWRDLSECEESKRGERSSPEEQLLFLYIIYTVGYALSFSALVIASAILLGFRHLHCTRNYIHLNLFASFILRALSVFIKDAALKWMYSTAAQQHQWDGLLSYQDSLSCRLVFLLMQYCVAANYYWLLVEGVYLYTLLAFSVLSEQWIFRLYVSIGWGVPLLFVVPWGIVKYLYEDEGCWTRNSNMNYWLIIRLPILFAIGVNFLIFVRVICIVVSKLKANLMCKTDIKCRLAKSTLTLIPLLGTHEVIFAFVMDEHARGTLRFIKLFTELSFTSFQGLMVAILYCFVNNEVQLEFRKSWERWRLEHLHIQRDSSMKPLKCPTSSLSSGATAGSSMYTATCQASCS
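Stable HEK293 clone (constitutively active GLP-1R + cAMP-response luciferase); 200 cells/uL plated, 12 h pre-culture, compound 24 hr, 37 deg C/5% CO2; detection reagent 12 min RT; luminescence.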
a7 integrin act – activators of alpha7 integrin expression for muscular dystrophy; alpha7betagal myoblasts, beta-gal FDG fluorescence, 48 h; Potency, µM (top dose mostly 38.3 µM), actives largely listed as activators; 350,000 tested, 0.064% active; also: nearly all actives have a fitted effect of over 60% in size
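Alpha7betagal+/- myoblasts (passage 13) were plated 16-24 hr, then exposed to compounds (1:260 dilution of DMSO stock) for 48 hours at 37C. After MPER lysis, β-galactosidase reporter activity was read as FDG fluorescence (ex 480/em 540) after 30 minutes.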
BRCA1 expr act – increases BRCA1 expression; MCF7-BRCA1-FFLuc reporter, luminescence, 48 h; response scale: scaled: vehicle 0%, 10 µM genistein 100%; Potency, µM (doses to about 46.1 µM), hits mostly activators; 380,000 tested, 1.1% active; AID 624202; also: nearly all actives have a fitted effect of over 80% in size
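Quantitative HTS in MCF7 cells stably reporting BRCA1 expression via firefly luciferase. Compound treatment lasts 48 h at 37 °C in phenol-red free MEM. Activation is expressed relative to genistein at 10 microM and DMSO.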
GLP-1R agonist – agonists of human GLP-1 receptor | P43220 | HEK293 GLP-1R CRE-luciferase, luminescence, 4-6 h; cells express a hypersensitive GLP-1R form | Potency, µM (titrated, usually from 45.6 µM), usual class: activators | 380,000 tested, 0.007% active | AID 624172
GLP1R cytotox – cytotoxicity counter-screen for GLP-1 receptor inverse agonists; HEK293 cAMP-luciferase reporter cells, luminescence, 24 h; Potency, µM (highest dose often 38.3 µM), most hits filed as inhibitors; 410,000 tested, 0.13% active;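 also: loss of luciferase light is scored as toxicity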
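Luminescence readout: signal drop marks cytotoxicity. Plated cells grew 12 h at 37 °C, 5% CO2, received 23 nL compound for 24 h, then got luciferase reagent, read after 12 min at RT.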
Numbers stand for hits; - = inactive; ? = inconclusive; . = no result given; [ ] = another dose, or the depositor's remark. An excerpt weighted towards active compounds, which were near 2.7% of everything screened. Calls follow the shape of the dose curve; as a rule, active = well fitted curve in the direction sought with a large enough effect; inconclusive = small, poorly fitted or top-dose-only effect, or another doubt; inactive = no such curve, though single readings can be large; an effect the other way counts as inactive or inconclusive.

SMILES | GLP1R inv ag | a7 integrin act | BRCA1 expr act | GLP-1R agonist | GLP1R cytotox
Cc1ccccc1-n1nnnc1SCC(=O)Nc1ccc(N2CCN(C)CC2)cc1 | 1µM | - | - | - | -
CCOC(=O)NNC(=O)c1[nH]c2ccc(Br)cc2c1-c1ccccc1 | 10µM | - | - | - | ?
CC(C)Cc1cc(C(=O)NCc2cccnc2)no1 | - | - | - | - | -
Cc1sc2nc(C3CC3)nc(N3CCN(C(=O)c4ccc(Cl)cc4)CC3)c2c1C | 8.9µM | - | - | - | -
COc1cc(-c2nnc(SCC(=O)N3c4ccccc4Sc4ccccc43)o2)cc(OC)c1OC | 1.3µM | - | - | - | -
Nc1ncc(S(=O)(=O)NCc2ccc(Cl)cc2)cn1 | - | . | . | . | -
CCCc1ccc(-c2cc(C(=O)NN3CCOCC3)c3ccccc3n2)cc1 | - | - | 14µM | - | -
O=S(=O)(c1ccc(Cl)cc1)c1nc(-c2ccco2)oc1SCc1ccc(F)cc1 | ? | . | . | . | -
CCCCOc1ccc(CSc2n[nH]c(C)n2)cc1 | - | - | - | - | -
CCCC/C=C1\CCc2c([nH]c3ccccc23)C1=O | - | ? | 1.4µM | - | -
CCOc1ccc(/C=N/NC(=O)Nc2ccccc2)cc1 | - | - | ? | - | -
C=C(CC[C@@H](C)[C@H]1CCC2[C@]1(C)CC[C@]13C[C@@]14CCC(OC(=O)/C=C/c1ccc(O)c(OC)c1)C(C)(C)[C@@H]4CC[C@@]23C)C(C)C (stereo not given in full) | . | . | . | - | .
CC1=Nc2ccccc2/C1=C/c1sc(=N)n(-c2nccs2)c1O | 2.5µM | - | - | - | ?
C#C[C@@]1(OC(C)=O)CC[C@H]2[C@@H]3CCC4=CC(=O)CC[C@@H]4[C@H]3CC[C@@]21C | . | . | . | - | .
O=C(/C=C/Nc1ccccc1)c1ccccc1 | ? | - | ? | - | -
C=C(C)CNC(=S)Nc1nc2c(cc1C(=O)OCC)CCCC2 | - | - | 7.1µM | - | -
Cc1nn(-c2ccc(N3CCCCC3)nn2)c(C)c1CCC(=O)Nc1ccc(F)cc1 | ? | - | - | - | -
COc1ccc2c(c1)OC[C@H]1[C@H]2N2C(=O)CN(CCc3c[nH]c4ccccc34)C(=O)[C@@]2(C)[C@H]1c1ccccc1 | 5µM | - | - | - | -
COc1ccccc1NC(=O)Nc1nc(CC(=O)N2CCN(c3ccccc3F)CC2)cs1 | 10µM | - | - | - | -
CCNC(=S)N/N=C/c1cccc(OCc2c(F)cccc2Cl)c1 | 10µM | - | - | - | ?
Cc1cccc(C(=O)Oc2ccc(/C=N/NC(=O)c3cc(O)cc(O)c3)cc2)c1 | 10µM | - | - | - | -
O=C(Cn1cc(C(F)(F)F)cc(Cl)c1=O)NCc1ccc(F)cc1 | - | - | 11µM | - | -
O=C(Nc1ccc(-c2ccccc2)cc1)c1ccccc1 | ? | - | - | - | -
O=C(C=C=Nc1ccccc1)C(=O)N=C=Cc1ccccc1 | ? | - | - | - | 12.6µM
O=C(C1CC(c2ccccc2O)=NO1)N1CCCCC1 (stereo not given) | - | - | 10µM | - | -
SMILES | GLP1R inv ag | a7 integrin act | BRCA1 expr act | GLP-1R agonist | GLP1R cytotox
CCN(CC)c1ccc(N=Nc2ccc(S(=O)(=O)N(C)C)cc2)c(S(=O)(=O)NCC[n+]2ccccc2)c1 | . | . | . | - | .
COc1cccc2cc(C(=O)NC3CC4CCC3C4)oc12 (stereo not given) | 10µM | - | - | - | -
CCN(CC)CCCNC(=O)Cn1c(-c2cccs2)cc2cc(Cl)ccc21 | ? | . | . | . | -
CCCC(=O)Nc1ccccc1NC(=O)c1ccc(OCC)cc1 | - | 11.2µM | - | - | -
CCOC(=O)N/N=C\c1ccc(OC/C=C/c2ccccc2)cc1 | - | - | 8.9µM | - | -
COc1cccc(Cc2nc3ccccc3nc2SCC(=O)NCc2ccc(C)cc2)c1 | - | . | . | . | -
Cc1ccc2oc(-c3ccccc3)nc2c1 | - | - | ? | - | -
Cc1cnc(C(=O)OCC(=O)NCc2ccccc2)cn1 | - | - | - | - | -
Nc1ccc(C(Cc2ccnc3ccccc23)Cc2ccnc3ccccc23)cc1 | . | . | - | . | .
O=C(NCc1ccccc1)c1ccc(NC(=O)c2nsc3ccccc23)cc1 | - | . | . | . | -
CCCCOc1ccc(C(=O)NC)cc1 | - | - | - | - | -
COc1c(C)cc(Br)cc1C(=O)Nc1ccc(Cc2ccncc2)cc1 | 10µM | - | - | - | -
O=C(N/N=C/c1ccc(O)cc1)c1ccc(COc2cc(Cl)ccc2Cl)o1 | 1.4µM | - | - | - | -
CN(Cc1ccccc1)C(=O)c1cc(-c2cccc(Cl)c2)on1 | - | . | . | . | -
Cc1cc(C(=O)CSc2ccc(Cl)cc2)cc(C)c1OC(=S)N(C)C | ? | - | 5µM | - | -
Cc1ccc(O)c(C(=O)/C=C/c2ccc3c(c2)OCCCO3)c1 | ? | - | 7.1µM | - | -
CC(C)(C)NC(=O)CON=C1c2ccccc2-c2ccccc21 | ? | - | - | - | -
O=C(CCl)N(C1CCCC1)C1CCS(=O)(=O)C1 (stereo not given) | 4.5µM | - | - | - | -
CC(=O)N=c1scc(-c2ccccc2)n1-c1cccc(O)c1 | 11µM | - | - | - | -
O=C(Oc1ccc(F)cc1)c1nc(SCc2ccccc2F)ncc1Cl | - | . | . | . | -
O=C(CCCCCNC(=O)N1CCn2c1nc1ccccc12)NCc1ccc(Cl)cc1 | ? | - | - | - | -
Cc1ccc(/C=N/N2C(=S)SC(C)(C)C2N(O)C(=O)Nc2ccc([N+](=O)[O-])cc2)cc1 (stereo not given) | ? | - | - | - | ?
COc1cccc(/C=C/c2nc3ccccc3nc2/C=C/c2cccc(OC)c2OC)c1OC | . | . | - | . | .
Cc1cc(C(=O)CSc2ncccn2)c(C)n1Cc1ccco1 | - | - | ? | - | -
CCc1cccc(NC(c2nnc(-c3ccccc3)o2)c2ccc(F)cc2Cl)c1 (stereo not given) | 6.3µM | . | . | . | -
CC(C)C(=O)Nc1ccc(NC(=O)c2ccccn2)cn1 | ? | - | 2.5µM | - | -
Cc1ccc(-c2nc(C)c(CCNS(=O)(=O)c3ccc(F)c(C(F)(F)F)c3)s2)cc1 | ? | . | - | - | -
CCCc1cc(=O)n2[nH]c(-c3ccccc3)cc2n1 | - | - | - | - | -

Compound activity from PubChem BioAssay.
